# Experimental data as given in PubChem BioAssay (EPA / NIEHS).
# Activity calls are given as the source filed them. How the source made its calls: active means hit-call score of the fitted dose curve at least 0.9, where 1 is the maximum; inactive means score below 0.9.
# Tests used:
# [1] = read-out: C-C motif chemokine 2 (Homo sapiens) (UniProt P13500); experiment: BSK_KF3CT_MCP1: BioMAP Diversity Plus: KF3CT Assay for Monocyte Chemoattractant Protein 1 (MCP1/CCL2) Biomarker Activity (AID 2283073); settings: primary human keratinocytes with fibroblasts; actives raise or lower the signal
# How it was run: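 Human keratinocyte–foreskin fibroblast co-culture; MCP-1 measured by ELISA 24 h after dosing. Bidirectional fit vs DMSO; cytotoxicity tracked by SRB total protein in parallel cultures.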
# [2] = read-out: Matrix Metallopeptidase 9 (MMP9), MMP9 (gene 4318); experiment: BSK_KF3CT_MMP9: BioMAP Diversity Plus: KF3CT Assay for Matrix Metallopeptidase 9 (MMP9) Biomarker Activity (AID 2283074); settings: primary human keratinocytes with fibroblasts; actives raise or lower the signal;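 on AC50: MMP9 protein level quantified by ELISA in the co-culture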
# How it was run: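 MMP-9 quantified by ELISA after 24 h chemical treatment of primary human skin keratinocyte/fibroblast co-cultures; gain or loss fitted against DMSO, with parallel SRB staining (0.1% SRB, 560 nm) for overt cytotoxicity.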
# [3] = read-out: urokinase plasminogen activator (uPA), PLAU (gene 5328); experiment: BSK_KF3CT_uPA: BioMAP Diversity Plus: KF3CT Assay for urokinase plasminogen activator (uPA) Biomarker Activity (AID 2283075); settings: primary human keratinocytes with fibroblasts; actives raise or lower the signal
# How it was run: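 ELISA read-out of uPA 24 h after dosing human skin keratinocytes co-cultured with foreskin fibroblasts. Signal change fitted both ways relative to DMSO; sulforhodamine B on parallel cultures marks overt cytotoxicity.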
# CD40, CD40 (gene 958) [4] = experiment: BSK_LPS_CD40: BioMAP Diversity Plus: LPS Assay for CD40 Biomarker Activity (AID 2283076); settings: primary human HUVEC with PBMC; actives raise or lower the signal
# How it was run: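 HUVEC plus PBMC co-culture stimulated with LPS; CD40 quantified by ELISA 24 h after compound dosing. Fitting was bidirectional relative to DMSO. SRB staining of parallel cultures flagged overt cytotoxicity.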
# [5] = read-out: E-selectin (Homo sapiens) (UniProt P16581); experiment: BSK_LPS_Eselectin: BioMAP Diversity Plus: LPS Assay for Eselectin Biomarker Activity (AID 2283077); settings: primary human HUVEC with PBMC; actives raise or lower the signal
# How it was run: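 Human umbilical vein endothelial cells co-cultured with PBMC under LPS stimulation; cell-surface E-selectin measured by ELISA 24 h after dosing. Change in either direction versus DMSO, with SRB total-protein staining in parallel cultures for cytotoxicity.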
# [6] = read-out: Interleukin-8 (IL8), CXCL8 (gene 3576); experiment: BSK_LPS_IL8: BioMAP Diversity Plus: LPS Assay for Interleukin-8 (IL8) Biomarker Activity (AID 2283078); settings: primary human HUVEC with PBMC; actives raise or lower the signal
# How it was run: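 Human umbilical vein endothelial cells co-cultured with PBMC, LPS-stimulated, exposed to compound for 24 h. IL-8 quantified by ELISA; fitted in both directions against DMSO, with SRB total-protein staining of parallel cultures for cytotoxicity.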
# [7] = BSK_LPS_SRB: Viability Assessment in the BioMAP Diversity Plus: LPS Assay (AID 2283079); settings: primary human HUVEC with PBMC;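 further: total protein by sulforhodamine B absorbance as a cytotoxicity measure; measured one day after compound addition; fitted in both directions against DMSO so loss or gain of signal counts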
# How it was run: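 Co-culture of human umbilical vein endothelial cells and PBMC, read 24 h after dosing. Total protein by 0.1% SRB staining after 10% TCA fixation, absorbance at 560 nm; bidirectional fit against DMSO.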
# [8] = read-out: Interleukin-1 alpha (IL1a), IL1A (gene 3552); experiment: BSK_LPS_IL1a: BioMAP Diversity Plus: LPS Assay for Interleukin-1 alpha (IL1a) Biomarker Activity (AID 2283080); settings: primary human HUVEC with PBMC; actives raise or lower the signal
# How it was run: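 Human umbilical vein endothelial cells co-cultured with PBMC and stimulated with LPS; IL-1a measured by ELISA 24 h after dosing. Bidirectional fitting against DMSO; cytotoxicity checked by SRB staining in parallel cultures.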
# [9] = read-out: Monocyte Chemoattractant Protein-1 (MCP1), CCL2 (gene 6347); experiment: BSK_LPS_MCP1: BioMAP Diversity Plus: LPS Assay for Monocyte Chemoattractant Protein-1 (MCP1) Biomarker Activity (AID 2283081); settings: primary human HUVEC with PBMC; actives raise or lower the signal
# How it was run: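 Human umbilical vein endothelial cells co-cultured with PBMC, LPS-stimulated; secreted MCP-1 measured by ELISA 24 h after compound addition. Bidirectional curve fitting against DMSO baseline; SRB total-protein staining in parallel cultures for cytotoxicity.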
# [10] = BSK_LPS_PGE2: BioMAP Diversity Plus: LPS Assay for Prostaglandin E2 (PGE2) Biomarker Activity (AID 2283082); settings: primary human HUVEC with PBMC; actives raise or lower the signal;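 on AC50: secreted prostaglandin E2 measured by ELISA in LPS-stimulated co-culture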
# How it was run: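 Compounds were added to the LPS co-culture of endothelium and PBMC, and PGE2 was measured by ELISA after 24 h. Responses in either direction were fitted with DMSO as baseline.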
# [11] = read-out: Macrophage colony-stimulating factor (MCSF), CSF1 (gene 1435); experiment: BSK_LPS_MCSF: BioMAP Diversity Plus: LPS Assay for Macrophage colony-stimulating factor (MCSF) Biomarker Activity (AID 2283083); settings: primary human HUVEC with PBMC; actives raise or lower the signal
# How it was run: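 HUVEC–PBMC co-culture, M-CSF measured by ELISA 24 h after chemical dosing. Fitted in both directions relative to DMSO as negative control; overt cytotoxicity assessed by SRB total-protein staining in parallel cultures.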
# [12] = read-out: Tissue Factor, F3 (gene 2152); experiment: BSK_LPS_TissueFactor: BioMAP Diversity Plus: LPS Assay for Tissue Factor Biomarker Activity (AID 2283084); settings: primary human HUVEC with PBMC; actives raise or lower the signal
# How it was run: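 Human umbilical vein endothelial cells co-cultured with PBMC were dosed with compound. Cell-surface CD142 was measured by ELISA 24 h later. Activity was fitted bidirectionally against DMSO, with SRB total-protein staining in parallel cultures for cytotoxicity.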
# [13] = read-out: Tumor necrosis factor (Homo sapiens) (UniProt P01375); experiment: BSK_LPS_TNFa: BioMAP Diversity Plus: LPS Assay for Tumour Necrosis Factor alpha (TNFa) Biomarker Activity (AID 2283085); settings: primary human HUVEC with PBMC; actives raise or lower the signal;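 on AC50: TNFa protein level quantified by ELISA in the co-culture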
# How it was run: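 Cells (umbilical vein endothelium plus peripheral blood mononuclear cells) were dosed with chemical, incubated 24 h, then TNFa was quantified by ELISA; values derive from bidirectional fitting with DMSO as baseline.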
# [14] = read-out: Vascular cell adhesion molecule 1 (VCAM1), VCAM1 (gene 7412); experiment: BSK_LPS_VCAM1: BioMAP Diversity Plus: LPS Assay for Vascular cell adhesion molecule 1 (VCAM1) Biomarker Activity (AID 2283086); settings: primary human HUVEC with PBMC; actives raise or lower the signal
# How it was run: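 Cells are dosed in an LPS-stimulated endothelial/mononuclear co-culture and, after 24 h, VCAM-1 is quantified by ELISA. Activity in either direction is fitted relative to the DMSO negative control.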
# CD40, CD40 (gene 958) [15] = experiment: BSK_SAg_CD40: BioMAP Diversity Plus: SAg Assay for CD40 Biomarker Activity (AID 2283088); settings: primary human HUVEC with PBMC; actives raise or lower the signal
# How it was run: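 HUVEC plus PBMC co-culture, superantigen-activated, with CD40 read by ELISA 24 h after dosing. Curves fitted in both directions against DMSO. Overt cytotoxicity checked by parallel SRB total-protein staining.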
# CD69, CD69 (gene 969) = experiment: BSK_SAg_CD69: BioMAP Diversity Plus: SAg Assay for CD69 Biomarker Activity (AID 2283089); settings: primary human HUVEC with PBMC; actives raise or lower the signal
# How it was run: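 Primary human vascular co-culture (umbilical vein endothelium with peripheral blood mononuclear cells) exposed to test chemical for 24 h. CD69 levels quantified by fluorescence ELISA; DMSO served as negative control for bidirectional fitting.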
# [16] = read-out: Monocyte Chemoattractant Protein-1 (MCP1), CCL2 (gene 6347); experiment: BSK_SAg_MCP1: BioMAP Diversity Plus: SAg Assay for Monocyte Chemoattractant Protein-1 (MCP1) Biomarker Activity (AID 2283090); settings: primary human HUVEC with PBMC; actives raise or lower the signal
# How it was run: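 Values derive from bidirectional fitting of ELISA-measured MCP1 against DMSO controls. Readings were taken 24 h after dosing human vascular endothelial cells co-cultured with peripheral blood mononuclear cells under superantigen stimulation.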
# [17] = read-out: E-selectin (Homo sapiens) (UniProt P16581); experiment: BSK_SAg_Eselectin: BioMAP Diversity Plus: SAg Assay for Eselectin Biomarker Activity (AID 2283091); settings: primary human HUVEC with PBMC; actives raise or lower the signal
# How it was run: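 Human umbilical vein endothelial cells co-cultured with peripheral blood mononuclear cells, SAg system. E-selectin is measured by ELISA 24 h after dosing and fitted bidirectionally against DMSO. Cytotoxicity is checked by SRB staining of parallel cultures.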
# [18] = read-out: Monokine induced gamma interferon (MIG), CXCL9 (gene 4283); experiment: BSK_SAg_MIG: BioMAP Diversity Plus: SAg Assay for Monokine induced gamma interferon (MIG) Biomarker Activity (AID 2283092); settings: primary human HUVEC with PBMC; actives raise or lower the signal
# How it was run: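 Endothelial cells and PBMC were co-cultured, exposed to test chemicals, and sampled 24 h later. MIG was measured by ELISA, and responses were fitted in both directions relative to DMSO.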
# CD38, CD38 (gene 952) = experiment: BSK_SAg_CD38: BioMAP Diversity Plus: SAg Assay for CD38 Biomarker Activity (AID 2283087); settings: primary human HUVEC with PBMC; actives raise or lower the signal
# How it was run: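 CD38 quantified by ELISA (fluorescence) in a superantigen-activated endothelial cell–PBMC co-culture at 24 h post-dose. Activity fitted in both directions relative to DMSO; parallel SRB and Alamar Blue cytotoxicity read-outs.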
# E-selectin (Homo sapiens), sequence (P16581 whole entry, looked up): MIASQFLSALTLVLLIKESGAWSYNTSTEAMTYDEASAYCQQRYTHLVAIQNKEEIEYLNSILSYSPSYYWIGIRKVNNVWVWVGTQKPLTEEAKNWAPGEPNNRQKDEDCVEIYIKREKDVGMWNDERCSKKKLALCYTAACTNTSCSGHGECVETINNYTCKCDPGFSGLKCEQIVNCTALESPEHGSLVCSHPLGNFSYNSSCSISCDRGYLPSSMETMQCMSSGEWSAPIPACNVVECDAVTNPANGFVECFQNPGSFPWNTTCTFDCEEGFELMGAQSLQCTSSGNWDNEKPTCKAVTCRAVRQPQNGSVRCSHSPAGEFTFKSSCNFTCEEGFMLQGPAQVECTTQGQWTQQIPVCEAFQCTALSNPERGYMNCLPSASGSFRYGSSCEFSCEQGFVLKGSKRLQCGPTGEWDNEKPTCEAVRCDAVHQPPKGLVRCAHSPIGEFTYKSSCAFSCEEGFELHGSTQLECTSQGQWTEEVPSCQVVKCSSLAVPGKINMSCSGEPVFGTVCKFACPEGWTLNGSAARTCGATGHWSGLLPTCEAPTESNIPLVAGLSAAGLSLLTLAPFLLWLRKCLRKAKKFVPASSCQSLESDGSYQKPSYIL
# Tumor necrosis factor (Homo sapiens), sequence (P01375 whole entry, looked up): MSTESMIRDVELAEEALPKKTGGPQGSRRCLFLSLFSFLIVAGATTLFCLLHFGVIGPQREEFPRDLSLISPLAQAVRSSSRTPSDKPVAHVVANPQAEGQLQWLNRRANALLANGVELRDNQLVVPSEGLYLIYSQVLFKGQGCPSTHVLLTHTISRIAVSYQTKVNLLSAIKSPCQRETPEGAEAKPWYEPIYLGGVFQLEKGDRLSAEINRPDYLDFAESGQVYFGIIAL
compound,measurement,setting,value
CCCOc1ccc(S(=O)(=O)N2CCN(CC)CC2)cc1-c1nc2c(CC)n(Cc3ccccn3)nc2c(=O)[nH]1,outcome,[1],inactive
same,outcome,[2],inactive
same,outcome,[3],inactive
same,outcome,"CD40, CD40 (gene 958) [4]",inactive
same,outcome,[5],inactive
same,outcome,[6],inactive
same,outcome,[7],inactive
same,outcome,[8],inactive
same,outcome,[9],inactive
same,outcome,[10],inactive
same,outcome,[11],inactive
same,outcome,[12],inactive
same,AC50,[13],3.63 µM (active)
same,outcome,[14],inactive
same,outcome,"CD40, CD40 (gene 958) [15]",inactive
same,outcome,"CD69, CD69 (gene 969)",inactive
same,outcome,[16],inactive
same,outcome,[17],inactive
same,outcome,[18],inactive
CCc1ccc(O)c(C(C)(C)C)c1,AC50,[1],36.8 µM (active)
same,AC50,[2],34.7 µM (active)
same,AC50,[3],35.3 µM (active)
same,outcome,"CD40, CD40 (gene 958) [4]",inactive
same,outcome,[5],inactive
same,outcome,[6],inactive
same,AC50,[7],32 µM (active)
same,outcome,[8],inactive
same,outcome,[9],inactive
same,AC50,[10],25.3 µM (active)
same,outcome,[11],inactive
same,outcome,[12],inactive
same,AC50,[13],36.6 µM (active)
same,AC50,[14],30.5 µM (active)
same,AC50,"CD40, CD40 (gene 958) [15]",36 µM (active)
same,outcome,"CD69, CD69 (gene 969)",inactive
same,AC50,[16],20 µM (active)
same,AC50,[17],29.6 µM (active)
same,outcome,[18],inactive
O=C(O)c1cccc(C[C@@H]2COc3ccc(OCc4nc5cc(F)ccc5s4)cc3[C@@H]2O)c1,outcome,[2],inactive
same,outcome,[3],inactive
same,outcome,"CD40, CD40 (gene 958) [4]",inactive
same,outcome,[5],inactive
same,outcome,[6],inactive
same,outcome,[7],inactive
same,outcome,[8],inactive
same,outcome,[9],inactive
same,outcome,[10],inactive
same,outcome,[11],inactive
same,outcome,[12],inactive
same,outcome,[13],inactive
same,outcome,[14],inactive
same,outcome,"CD38, CD38 (gene 952)",inactive
same,outcome,"CD40, CD40 (gene 958) [15]",inactive
same,outcome,"CD69, CD69 (gene 969)",inactive
same,outcome,[16],inactive
same,outcome,[17],inactive
same,outcome,[18],inactive
